# Bioassay records as filed in PubChem.
# Shown are actives, neighbours in structure and some others; about 1.2% of the full set was active somewhere.
# cardiac RTF act = cardiac RTF calcium sensitization; P19429+P45379; IANBD-labeled TnC RTF fluorescence at EC20 calcium; 0% EC20 calcium, 100% full calcium; activation, % at 7.2 µM; actives 0.24% (n = 340,000); AID 493008;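 active = activation above the mean over all tested compounds plus 3 SD, cut at about 30% in these data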;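 note: rise in fluorescence read as greater calcium sensitivity of cardiac thin filaments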
# BCLXL inh = Bcl-xL (human) inhibition; Q07817; inhibition, % at 10.9 µM; AID 2129; actives 0.7% (n = 320,000); GST-Bcl-xL / FITC-Bim BH3 peptide fluorescence polarization;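 active = inhibition above the mean of all tested compounds plus 3 SD, cutoff set per campaign, cut at about 30% in these data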;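 note: 0% = DMSO wells and 100% = unlabeled Bim-BH3 peptide competitor; inhibitors lower millipolarization by displacing the labeled peptide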
# GLD-1 TGE inh = GLD-1-TGE RNA interaction inhibition (C. elegans); Q17339; actives 0.44% (n = 320,000); inhibition, % at 5.96 µM; purified GLD-1 + fluorescein TGE RNA, fluorescence polarization;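 active = percent inhibition above a per-plate cutoff, the plate mean of test compounds plus 3 SD, cut at about 30% in these data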;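 note: 0% = DMSO wells with GLD-1 and probe and 100% = wells lacking GLD-1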
# Target sequence (Q17339 whole entry, looked up): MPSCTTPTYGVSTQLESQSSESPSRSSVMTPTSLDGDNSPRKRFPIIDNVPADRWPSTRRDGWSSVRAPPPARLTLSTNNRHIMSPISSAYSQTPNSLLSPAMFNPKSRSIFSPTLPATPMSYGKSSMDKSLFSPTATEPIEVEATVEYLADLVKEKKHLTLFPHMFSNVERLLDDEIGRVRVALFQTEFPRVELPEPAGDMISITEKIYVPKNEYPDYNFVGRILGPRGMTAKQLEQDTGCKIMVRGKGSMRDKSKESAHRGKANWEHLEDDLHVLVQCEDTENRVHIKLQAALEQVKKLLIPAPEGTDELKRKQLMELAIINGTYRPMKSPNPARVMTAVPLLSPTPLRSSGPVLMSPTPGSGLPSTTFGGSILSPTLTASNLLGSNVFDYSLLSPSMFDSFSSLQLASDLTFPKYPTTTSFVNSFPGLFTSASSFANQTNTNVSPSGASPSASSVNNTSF
# RTF Ca sens inh = cardiac RTF calcium desensitization. IANBD-labeled cardiac RTF, Ca2+ fluorescence. P19429+P45379. actives 0.12% (n = 340,000). inhibition, % at 7.15 µM. AID 493244;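 active = inhibition above the mean inhibition of all tested compounds plus 3 SD, cut at about 17% in these data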;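 note: assay run at fixed EC70 calcium of 1.6 mM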
# E coli Lon inh = E. coli protease La inhibition. P0A9M0. purified E. coli Lon protease, fluorescence polarization. inhibition, % at 7.94 µM. actives 0.42% (n = 360,000). AID 602123; in the data active = inhibition above about 13%, passing the limit was not always enough;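 note: 0% = enzyme with probe and DMSO and 100% = no enzyme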
# Numbers without * were called inactive; i = inactive; . = no result shown; + = active, no number.
SMILES,cardiac RTF act,BCLXL inh,GLD-1 TGE inh,RTF Ca sens inh,E coli Lon inh
O=C(NCC1CCCO1)c1cccc2c1C(=O)c1ccc(N3CCC(Cc4ccccc4)CC3)cc1S2(=O)=O (stereo not given),61*,.,6,-162,-185
CC1(C)NC(=O)N(CC(=O)OCC(=O)Nc2c(Br)cc([N+](=O)[O-])cc2Br)C1=O,2,.,.,-8,5
CCOC(=O)/C(=C/c1ccc(OC(=O)c2ccncc2)cc1)C(C)=O,-2,-19,0,-6,1
COc1ccccc1N1CCN(C(=O)Cn2nc3n(C)c4ccccc4n3c(=O)c2=O)CC1,.,2,31*,.,.
CC(=O)c1cc2c(cc1N(C(=O)Cn1nnc3ccccc31)C(C(=O)NCCC(C)C)c1cccnc1)OCO2 (stereo not given),.,5,-5,.,-5
CCN(CC)C(=O)Oc1ccc2c(c1)O/C(=C\c1ccco1)C2=O,2,2,-3,-11,-5
O=C1C2CC=C(Cl)CC2C(=O)N1CN(Cc1ccco1)CN1C(=O)C2CC=C(Cl)CC2C1=O (stereo not given),-1,45*,44*,3,2
O=c1c(-c2ccccc2)n[nH]c2ccccc12,3,5,3,-4,-6
Cn1c(CNC(=O)OC(C)(C)C)n[nH]c1=S,2,-1,0,-1,-3
O=C(Nc1ccc(N2CCN(C(=O)c3cccs3)CC2)c(Cl)c1)c1cccnc1,11,6,3,-8,10
O=c1nc(/C=C/c2ccc(-c3ccc(F)cc3)o2)cc(C(F)(F)F)[nH]1,.,11,-11,.,.
CCCCC1=CC2=CC(=O)C(C)(OC(=O)CC)C(=O)C2=CN1C(CO)CO (stereo not given),-8,13,17,-8,-7
Cc1c(Cl)cnc(NC(=O)COC(=O)[C@H](C)NC(=O)c2ccccc2)c1Cl,-8,32*,16,-1,-4
Cc1ccc(-c2cn3nc(-c4ccccc4)c(-c4ccccc4)nc3n2)cc1,.,15,34*,.,-61
CCOC(=O)Cn1c(=O)c(-c2ccccc2N)nc2ccccc21,-2,1,-5,-8,-9
CC1CC(=O)c2c(cc3c(-c4c(O)cc(O)c5c(O)c6c(cc45)OC(C)CC6=O)c(O)cc(O)c3c2O)O1 (stereo not given),3,44*,5,-5,8
O=C1C=CC(=O)c2c(O)c(CO)c(CO)c(O)c21,-32,.,.,36*,134
COC(=O)[C@@H]1[C@H]2C[C@H]3c4[nH]c5ccccc5c4CCN3C[C@@H]2CC[C@@H]1O,1,-1,7,-8,12
CCC(=O)Oc1ccc2c(c1)O/C(=C\c1ccco1)C2=O,.,112*,89*,.,30
COc1cc(/C=C2\NC(=S)N(C)C2=O)ccc1O,7,-19,-61,-7,-76
N#CC1=C2SCC(O)(c3ccccc3)N2C(=O)CC1c1cccs1 (stereo not given),1,36*,20,3,-3
COCCN(CCOC)Cc1c(O)ccc2c1O/C(=C\c1ccco1)C2=O,69*,106*,72*,-94,0
CCCC1=NN2C(=N)/C(=C\c3ccc(SCc4ccco4)o3)C(=O)N=C2S1,2,70*,24,-28,-103
N#C/C(=C\c1ccc[nH]1)C(=O)Nc1ccccc1Cl,-1,52*,12,-7,-6
CC1(C)N([O-])c2cc([N+](=O)[O-])ccc2[N+]1=O,.,35*,8,.,.
SMILES,cardiac RTF act,BCLXL inh,GLD-1 TGE inh,RTF Ca sens inh,E coli Lon inh
CCCCC1=CC2=CC(=O)C(C)(OC(=O)CC)C(=O)C2=CN1Cc1ccc(OC)cc1 (stereo not given),2,21,17,4,11
CCOC(=O)C1C(=O)C=C(/C=C/c2ccc(N(C)C)cc2)CC1c1ccccc1 (stereo not given),108*,-52,-42,-214,-164
CCC(=O)OC1(C)C(=O)C=C2C=C(C3CC3)OC=C2C1=O (stereo not given),15,59*,39*,0,15
COc1ccc(OC)c(/C=c2\sc3nc(-c4cccs4)nn3c2=O)c1,50*,-13,-12,-2,11
O=C(COC(=O)C1=COCCO1)Nc1cccc(S(=O)(=O)N2CCOCC2)c1,-3,5,5,-5,0
Cc1sc2nc(COC(=O)c3cccc(S(=O)(=O)N(C)c4ccccc4)c3)[nH]c(=O)c2c1C,22,39*,-5,-23,-29
CC(=O)Nc1ccc(NC(=O)CSc2ccccn2)cc1,8,3,-3,0,-2
COC(=O)COc1ccc2c(c1)O/C(=C\c1ccco1)C2=O,-4,75*,-4,-15,-15
CC(=O)Oc1ccc2c(c1)O/C(=C\c1ccncc1)C2=O,60*,126*,93*,-80,79*
CN(C)c1ncc(C2=C(Cl)C(=O)C(N3CCCC3)=C(Cl)C2=O)s1,-3,57*,16,10,17
CCN(CC)c1ccc2cc(C(C)=O)c(=O)oc2c1,153*,-76,-153,-186,i
Cc1cc(/C=C2\NC(=S)N(C)C2=O)ccc1N1CCCC1,87*,-49,-93,-234,i
COC(=O)CCCC1=CC2=CC(=O)C(C)(O)C(=O)C2=CO1 (stereo not given),.,23,24,.,.
OCCNc1c2ccccc2nc2c(F)c(F)c(F)c(F)c12,6,30*,16,-29,1
Cc1cc(C)nc(SCC(=O)OCC(=O)Nc2ccccc2)n1,-2,-1,1,-2,-14
CC1CCCCC1NC(=O)C1CCN(C(=O)c2sccc2-n2cccc2)CC1 (stereo not given),-2,-3,6,1,-6
CCCCSc1nnc([C@@H]2CCCN2C(=O)OC(C)(C)C)o1,0,1,0,-3,-3
CCOc1cccc(C(=O)Nc2ccncc2)c1,12,6,4,-15,-2
Cn1c(C(C#N)C2=C(Cl)C(=O)N(c3ccccc3)C2=O)nc2ccccc21 (stereo not given),.,50*,45*,.,.
O=C(O)c1oc2ccccc2c1CSc1ccc(Cl)cc1,-9,1,3,-3,-5
Nc1ccc(-c2c3ccc(=O)cc-3oc3cc(O)ccc23)cc1C(=O)O,+,106*,64*,i,-117
O=C1C(Cl)=C(N2CCCCCC2)C(=O)N1c1ccccc1Cl,-3,6,4,2,-4
CCOC(=O)c1ccccc1NC(=O)CSc1nc2ccccc2o1,-4,-5,4,0,-3
CCN1c2ccccc2N(C)C1(C)c1ccccc1 (stereo not given),4,88*,66*,-22,28
